Among all 2,400 compounds or so, about 750 (31%) were called active. The list shows a part of the results. Values without a mark were called inactive.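 Rule for the calls: active = median signal gain over dofetilide-blocked control wells reaching their mean plus 3 SD, so readout 1 at least 0; inactive = the rest.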
These compounds were tested against Voltage-gated inwardly rectifying potassium channel KCNH2 (Homo sapiens) (UniProt Q12809) (assay: hERG protection against dofetilide inhibition, confirmation, cell-based, thallium flux, duplicate retest, dofetilide IC70 (AID 1835)). Conditions: hERG cell line, FluxOR thallium flux, dofetilide-blocked; at 10 µM; stronger effect = higher value.
Chain of Voltage-gated inwardly rectifying potassium channel KCNH2 (Homo sapiens) (Q12809 whole entry, looked up): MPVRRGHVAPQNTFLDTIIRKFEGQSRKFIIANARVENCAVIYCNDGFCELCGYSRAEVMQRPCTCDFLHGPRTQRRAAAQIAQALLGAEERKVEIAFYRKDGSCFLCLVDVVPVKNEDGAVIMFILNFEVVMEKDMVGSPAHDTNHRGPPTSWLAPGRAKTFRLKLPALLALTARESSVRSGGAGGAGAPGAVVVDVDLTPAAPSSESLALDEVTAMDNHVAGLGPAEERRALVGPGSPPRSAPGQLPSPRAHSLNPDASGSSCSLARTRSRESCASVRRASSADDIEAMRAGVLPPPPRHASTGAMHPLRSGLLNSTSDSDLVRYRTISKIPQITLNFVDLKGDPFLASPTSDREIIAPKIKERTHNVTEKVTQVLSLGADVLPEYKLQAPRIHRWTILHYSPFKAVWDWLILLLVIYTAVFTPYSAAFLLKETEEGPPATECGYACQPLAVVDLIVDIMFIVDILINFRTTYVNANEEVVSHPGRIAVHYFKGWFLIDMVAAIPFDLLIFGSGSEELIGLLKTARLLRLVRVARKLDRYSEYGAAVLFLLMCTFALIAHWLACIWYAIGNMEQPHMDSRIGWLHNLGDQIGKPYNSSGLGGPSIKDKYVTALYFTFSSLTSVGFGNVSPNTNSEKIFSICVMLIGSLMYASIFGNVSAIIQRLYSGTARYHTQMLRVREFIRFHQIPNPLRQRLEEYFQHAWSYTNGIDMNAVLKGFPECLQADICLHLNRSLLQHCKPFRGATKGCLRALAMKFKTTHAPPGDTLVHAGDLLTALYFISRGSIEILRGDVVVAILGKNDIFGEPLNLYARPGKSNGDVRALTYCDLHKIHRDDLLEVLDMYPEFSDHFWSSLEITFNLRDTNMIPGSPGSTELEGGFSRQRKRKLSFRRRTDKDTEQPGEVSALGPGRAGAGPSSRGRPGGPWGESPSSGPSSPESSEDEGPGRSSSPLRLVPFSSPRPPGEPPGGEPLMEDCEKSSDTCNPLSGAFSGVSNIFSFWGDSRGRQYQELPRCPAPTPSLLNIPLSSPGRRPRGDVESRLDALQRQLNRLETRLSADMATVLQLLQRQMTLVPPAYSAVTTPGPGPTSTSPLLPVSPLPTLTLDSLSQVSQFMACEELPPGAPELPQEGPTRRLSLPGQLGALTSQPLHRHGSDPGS
Compound `Cc1nn(-c2ccccc2)c(N2CCCC2)c1/C=N/O` has an activity increase over dofetilide control, less the hit threshold of -16%.
Work on `O=C(COc1cccc(-n2cnnn2)c1)Nc1ccc([N+](=O)[O-])cc1` yielded an activity increase over dofetilide control, less the hit threshold of -1%.
In the case of `CCC(=O)N(CC)c1nc(-c2ccc(OC)cc2)cs1`, the activity increase over dofetilide control, less the hit threshold is reported as 17% (active).
`Nc1nc2c(s1)CCCCCCCCCC2` showed an activity increase over dofetilide control, less the hit threshold of -11%.
With `COc1ccc(OCC(=O)NNC(=O)C(=O)Nc2cc(OC)ccc2OC)cc1` the activity increase over dofetilide control, less the hit threshold was 8% (active).
`O=C(NN1C(=O)C2C(c3ccccc3)C=CC(c3ccccc3)C2C1=O)c1ccncc1` (stereo unspecified) showed an activity increase over dofetilide control, less the hit threshold of -56%.
With `COc1cccc(OC)c1C(=O)NC(=S)N1CCN(c2ccc(C(F)(F)F)cc2[N+](=O)[O-])CC1` the activity increase over dofetilide control, less the hit threshold was 6% (active).
In the case of `CCOC(=O)Cc1csc(NC(=S)NC(=O)c2ccccc2C)n1`, the activity increase over dofetilide control, less the hit threshold is reported as 3% (active).
`COc1ccccc1C(=O)NNC(=O)C(=O)NCc1ccccc1` was tested, and the activity increase over dofetilide control, less the hit threshold was 16% (active).
`CCOC(=O)N1CCC(N2C(=O)c3ccccc3C2Nc2cccnc2)CC1` (stereo unspecified) was tested, and the activity increase over dofetilide control, less the hit threshold was 11% (active).
`CC(C)OC(=O)N(C)c1ccc(C(O)(C(F)(F)F)C(F)(F)F)cc1` gave an activity increase over dofetilide control, less the hit threshold of -8%.
In the case of `S=c1nc(C2CC2)[nH]c2ccccc12`, the activity increase over dofetilide control, less the hit threshold is reported as 34% (active).
With `CC(CCc1ccccc1)NC(=S)NC(=O)c1ccco1` (stereo unspecified) the activity increase over dofetilide control, less the hit threshold was 28% (active).
`CC1(C)CC2CC(C)(CN2C(=S)NC(=O)c2ccccc2Cl)C1` (stereo unspecified) was tested, and the activity increase over dofetilide control, less the hit threshold was 28% (active).
In the case of `Cc1ccc(-n2ccc(=O)c(C(=O)Nc3ccc(S(=O)(=O)Nc4nccs4)cc3)n2)cc1`, the activity increase over dofetilide control, less the hit threshold is reported as -3%.
`CCOC(=O)Cn1cc(C=O)c2ccccc21` was tested, and the activity increase over dofetilide control, less the hit threshold was -17%.
`CC(=O)C1=C(O)C(=O)N(c2cccnc2)C1c1ccc(Cl)cc1` (stereo unspecified) was tested, and the activity increase over dofetilide control, less the hit threshold was -30%.
For `O=C(CCc1ccccc1)NC(=S)Nc1cc(C(F)(F)F)ccc1N1CCOCC1`, the activity increase over dofetilide control, less the hit threshold was -14%.
In the case of `Nc1nonc1-n1nnc(C(=O)N/N=C/c2ccccn2)c1-c1ccccc1`, the activity increase over dofetilide control, less the hit threshold is reported as -5%.
With `CCC(C)c1ccccc1NC(=S)NC(=O)c1ccco1` (stereo unspecified) the activity increase over dofetilide control, less the hit threshold was 69% (active).
Compound `CSc1nc(C)c(Cc2ccccc2)c(=O)[nH]1` has an activity increase over dofetilide control, less the hit threshold of -20%.
In the case of `O=c1c2cc(Cl)ccc2nc(-c2ccc([N+](=O)[O-])cc2)n1O`, the activity increase over dofetilide control, less the hit threshold is reported as 16% (active).
For `CC1=CN2C(=N)/C(=C/c3ccc(Sc4ccc(Cl)cc4)o3)C(=O)N=C2S1`, the activity increase over dofetilide control, less the hit threshold was -2%.
With `O=C(NC(=S)Nc1nc(-c2ccccc2)cs1)c1cccs1` the activity increase over dofetilide control, less the hit threshold was 17% (active).
In the case of `COc1cc(NC(=O)c2ccccc2)c(OC)cc1NC(=O)Cc1ccc(Br)cc1`, the activity increase over dofetilide control, less the hit threshold is reported as 12% (active).
For `Cc1ccc(-n2ncc3c(SCC(=O)NNC(=O)c4ccco4)ncnc32)cc1`, the activity increase over dofetilide control, less the hit threshold was -4%.
With `S=C(Nc1ccccc1)Nc1nc2ccccc2n1CCOc1ccccc1` the activity increase over dofetilide control, less the hit threshold was -9%.
With `Cc1ccc(-c2csc3nc[nH]c(=S)c23)cc1C` the activity increase over dofetilide control, less the hit threshold was 36% (active).
Compound `COc1ccc(C(=O)O/N=C(\N)c2ccccn2)cc1[N+](=O)[O-]` has an activity increase over dofetilide control, less the hit threshold of -11%.
`COC(=O)c1cc(S(=O)(=O)NCC2CCN(Cc3cc(C)ccc3C)CC2)c[nH]1` gave an activity increase over dofetilide control, less the hit threshold of -12%.
Work on `Cc1ccc(C2=NN(C(=O)CCCC(=O)O)C(c3ccc4c(c3)OCO4)C2)cc1` (stereo unspecified) yielded an activity increase over dofetilide control, less the hit threshold of -23%.
Work on `S=c1[nH]nc(-c2ccccn2)n1/N=C/c1ccc(-c2ccccc2Br)o1` yielded an activity increase over dofetilide control, less the hit threshold of -16%.
`COCCCn1c(=S)[nH]c2c(sc3ccccc32)c1=O` showed an activity increase over dofetilide control, less the hit threshold of -3%.
`C/C(Nc1cccc(F)c1)=C(/C#N)C(N)=O` was tested, and the activity increase over dofetilide control, less the hit threshold was 2% (active).
With `C=CCn1c(O)c(N=NC(=S)Nc2ccc(OC)cc2)c2ccccc21` the activity increase over dofetilide control, less the hit threshold was 4% (active).
Work on `O=C(Cc1cccs1)Nn1c(Cc2cccs2)nc2ccccc2c1=O` yielded an activity increase over dofetilide control, less the hit threshold of -7%.
With `Cc1cccc(NC(=S)NC(=O)c2ccc(Br)o2)c1C` the activity increase over dofetilide control, less the hit threshold was 6% (active).
For `CC12CCC3(CO)COC(c4ccccc4O1)C2C3` (stereo unspecified), the activity increase over dofetilide control, less the hit threshold was -5%.
Compound `CC1=NNC(=O)C1CC(=O)N/N=C/C=C/c1ccccc1` (stereo unspecified) has an activity increase over dofetilide control, less the hit threshold of -18%.
In the case of `Cc1ccsc1CN(C(=O)c1ccc([N+](=O)[O-])cc1)C1CCS(=O)(=O)C1` (stereo unspecified), the activity increase over dofetilide control, less the hit threshold is reported as -5%.
Work on `Cn1nc(C(=O)Nc2ccc3c(c2)OCO3)c2ccccc2c1=O` yielded an activity increase over dofetilide control, less the hit threshold of -16%.
With `C=CCN(CC=C)C(=S)NC(=O)/C=C/c1ccc(OC)cc1` the activity increase over dofetilide control, less the hit threshold was 1% (active).
With `Cc1ccc2nsnc2c1S(=O)(=O)Nc1cccc2nsnc12` the activity increase over dofetilide control, less the hit threshold was 8% (active).
`CC(C)Oc1cc(S(=O)(=O)N2CCCCC2)ccc1N` showed an activity increase over dofetilide control, less the hit threshold of -18%.
For `Cc1ccc(/C=N/N2C(=O)c3ccccc3NC2c2ccc(C)cc2)cc1` (stereo unspecified), the activity increase over dofetilide control, less the hit threshold was -7%.
In the case of `Cc1ccc2c(c1)c1nnc(SCC(=O)Nc3ccc(N(C)C)cc3)nc1n2CC(=O)O`, the activity increase over dofetilide control, less the hit threshold is reported as -9%.
`Cc1cc(S(=O)(=O)N2CCOCC2)ccc1OCC(=O)NCc1ccco1` was tested, and the activity increase over dofetilide control, less the hit threshold was -7%.
`Cc1oc(/N=C/c2ccc(F)cc2)c(C#N)c1C` was tested, and the activity increase over dofetilide control, less the hit threshold was -20%.
For `COc1cc(NC(=O)c2cc(-c3cccnc3)nc3ccc(C)cc23)c(OC)cc1Cl`, the activity increase over dofetilide control, less the hit threshold was -17%.
Compound `O=C(CN1C(=O)CSCC1=O)Nc1ccc2c(c1)OCO2` has an activity increase over dofetilide control, less the hit threshold of -6%.
Work on `CC(=O)c1sc(-c2ccc(F)cc2)cc1NS(=O)(=O)c1ccc(C)cc1` yielded an activity increase over dofetilide control, less the hit threshold of -14%.
Work on `Cc1ccc(C(=O)NNc2cc(N3CCCC3)nc(N3CCCC3)n2)cc1` yielded an activity increase over dofetilide control, less the hit threshold of -6%.
With `O=C(CSc1cccc[n+]1[O-])C12CC3CC(CC(C3)C1)C2` the activity increase over dofetilide control, less the hit threshold was -11%.
`Cc1cc(Cl)c(S(=O)(=O)N2CCSCC2)cc1OCC(=O)NC1CCCCC1` gave an activity increase over dofetilide control, less the hit threshold of -8%.
`Cc1ccc(-n2c(C)cc(C(=O)CN3CCOCC3)c2C)cc1` showed an activity increase over dofetilide control, less the hit threshold of -6%.
For `Cc1ccc(Cc2c[nH]c(=S)s2)cc1`, the activity increase over dofetilide control, less the hit threshold was 44% (active).
`O=C(COC(=O)C1CCC(=O)N1)Nc1ccc(Oc2ccccc2)cc1` (stereo unspecified) showed an activity increase over dofetilide control, less the hit threshold of -9%.
In the case of `O=C(NC(=S)NCc1ccccc1)c1ccc(Br)o1`, the activity increase over dofetilide control, less the hit threshold is reported as 91% (active).
In the case of `CC(NC(=O)NC1CCCCC1)c1ccccc1` (stereo unspecified), the activity increase over dofetilide control, less the hit threshold is reported as 9% (active).
`O=S(=O)(c1ccc(F)cc1)N1CCN(c2ccc(F)cc2)CC1` showed an activity increase over dofetilide control, less the hit threshold of -15%.
In the case of `CCc1c(C)sc(NC(=O)CN2CCN(C(=O)c3ccco3)CC2)c1C(=O)OC`, the activity increase over dofetilide control, less the hit threshold is reported as 1% (active).
`COC(=O)CNc1nc(Cl)nc(Nc2ccc(C)cc2)n1` showed an activity increase over dofetilide control, less the hit threshold of -7%.
Compound `NS(=O)(=O)c1ccc(Sc2ccc3c(c2)CCC3)nc1` has an activity increase over dofetilide control, less the hit threshold of -2%.
`Cc1ccc(C)c(NC(=S)c2nc3ccccc3s2)c1` gave an activity increase over dofetilide control, less the hit threshold of -10%.
In the case of `O=C(Cn1c(=O)c2cccn2c2ccccc21)NCCc1ccc(Cl)cc1`, the activity increase over dofetilide control, less the hit threshold is reported as -16%.
With `CCOc1cccc(/C=N/NC(=O)c2ccc3c(c2)OCCO3)c1O` the activity increase over dofetilide control, less the hit threshold was -10%.
For `O=C(NC(=S)N1CCc2ccccc21)c1ccccc1`, the activity increase over dofetilide control, less the hit threshold was 43% (active).
With `Cc1ccc(CS(=O)(=O)c2ncc(Cl)c(C(=O)Nc3nnc(C)s3)n2)cc1` the activity increase over dofetilide control, less the hit threshold was -19%.
In the case of `Cc1oc(-c2cccs2)nc1CN1CCC(C(=O)N2CCCC2)CC1`, the activity increase over dofetilide control, less the hit threshold is reported as -11%.
`COc1cccc(C2C3=C(N=c4s/c(=C\c5ccc(OCC(=O)O)cc5)c(=O)n42)c2ccccc2CC3)c1` (stereo unspecified) was tested, and the activity increase over dofetilide control, less the hit threshold was -29%.
Work on `Cc1ccc2[nH]c3c(c2c1)CNCC3` yielded an activity increase over dofetilide control, less the hit threshold of -15%.

Reference: PubChem BioAssay AID1835 (Johns Hopkins Ion Channel Center, 2009)
